From PubChem
Compounds with a hit are over-represented: about 3.8% of the library has one in this group of screens.
ADAM17 inh – ADAM17 inhibitors, primary screen, biochemical, QFRET. recombinant ADAM17, EDANS/DABCYL FRET peptide cleavage. Disintegrin and metalloproteinase domain-containing protein 17 (Homo sapiens), P78536. 0.83% of 370,000 active. inhibition, % at 6.95 µM;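 active = inhibition above the mean of compounds lying between control limits plus 3 SD, set per campaign, cut at about 8.5% in these data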
Target sequence (P78536 215-824 limits assumed): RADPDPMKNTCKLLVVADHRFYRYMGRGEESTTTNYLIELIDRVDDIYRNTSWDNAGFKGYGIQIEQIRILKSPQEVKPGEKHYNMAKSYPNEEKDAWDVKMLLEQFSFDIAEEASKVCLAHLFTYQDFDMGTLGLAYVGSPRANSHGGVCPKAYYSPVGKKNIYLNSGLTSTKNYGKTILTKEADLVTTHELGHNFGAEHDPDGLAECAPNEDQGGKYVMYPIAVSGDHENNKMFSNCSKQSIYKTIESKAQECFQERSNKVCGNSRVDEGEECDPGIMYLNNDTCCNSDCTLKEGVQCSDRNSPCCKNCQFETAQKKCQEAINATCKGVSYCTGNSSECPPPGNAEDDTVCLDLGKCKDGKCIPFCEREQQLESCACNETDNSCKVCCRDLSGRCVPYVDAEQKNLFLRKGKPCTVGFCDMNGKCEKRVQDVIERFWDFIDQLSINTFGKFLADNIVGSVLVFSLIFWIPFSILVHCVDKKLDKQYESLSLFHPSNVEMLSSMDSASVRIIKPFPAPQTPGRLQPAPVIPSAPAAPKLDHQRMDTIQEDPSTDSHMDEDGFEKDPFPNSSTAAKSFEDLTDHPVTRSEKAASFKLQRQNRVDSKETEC
KLK7 zymogen act – proKLK7 zymogen activators, primary screen, biochemical, fluorescence intensity; Kallikrein-7 (Homo sapiens), P49862; purified proKLK7, EDANS-DABCYL substrate fluorescence; 100% is mature enzyme control, 0% vehicle; activation, % at 7 µM; 0.9% of 370,000 active; AID 652039, 2013;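 active = activation above the mean of all tested compounds plus 3 SD, computed per campaign excluding outliers beyond control limits, cut at about 13% in these data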
ADAM10 inh – human ADAM10 inhibitors, primary screen, biochemical, QFRET, HTS; Disintegrin and metalloproteinase domain-containing protein 10 (Homo sapiens), O14672; recombinant ADAM10, EDANS/DABCYL FRET peptide cleavage, 3 h; inhibition, % at 7 µM; 0.62% of 370,000 active; AID 720582, 2013;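 active = inhibition above a per-campaign cutoff equal to the mean of compounds falling between control-based bounds plus 3 SD, cut at about 20% in these data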
Ecoli rRNA inh – reduced GFP signal of wild-type E. coli, primary screen, bacterial rRNA inhibitor project, GFP/RFP fluorescence, OD600, single point | 1.6% of 350,000 active | E. coli WT GFP vs humanized-ribosome RFP mutants, 24 h; stronger effect = lower value; DMSO median 0, no signal -100 | GFP signal change (wild-type ribosome), % (concentration not given with the values);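 active = significant combined selectivity score with lowered wild-type GFP, culture density cut under 30%, mutant RFP and density less affected; inactive = any of these conditions unmet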
FGF22 binding – binders of human FGF22 protein, primary screen, FGF22 synaptogenesis inhibitor project, biophysical, thermal shift, single point | recombinant FGF22 thermal shift, SYPRO orange fluorescence; percent of sucrose octasulfate shift, DMSO zero | activity (Tm shift, normalised), % at 9.99 µM | 1.5% of 340,000 active | Fibroblast growth factor 22 (Homo sapiens), Q9HCT0;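 active = mean Tm shift, scaled 0 neutral to 100 positive control, at about 1.3% or above, every replicate too, limit read from the data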
ADAM10 confirm – human ADAM10 inhibitors, confirmation, biochemical, QFRET, triplicate; shares compounds with ADAM10 inh; ADAM10 QFRET peptide cleavage, EDANS fluorescence; inhibition, % at 6.95 µM; 1% of 2,100 active;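 active = inhibition above about 20% chosen separately for each screening run, limit read from the data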
ADAM17 ctr – ADAM17 inhibitors, counter-screen for ADAM10 exosite inhibitor project, biochemical, QFRET, high throughput | shares compounds with ADAM10 inh | ADAM17 QFRET peptide cleavage, EDANS fluorescence | inhibition, % at 6.95 µM | 0.5% of 2,100 active | AID 743214, 2013;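 active = mean triplicate inhibition above the solvent-only control wells' mean plus 3 SD, cut at about 12% in these data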
Large screens that a line does not name were inactive (follow-up assays come after a bar, where shown).

O=C(Cn1nc(C(F)F)cc1C(F)F)NNC(=S)Nc1ccc([N+](=O)[O-])cc1	ADAM10 inh 21.5, Ecoli rRNA inh -17.6 | ADAM10 confirm inactive | ADAM17 ctr inactive
C/C(CC(=O)Nc1ccc([N+](=O)[O-])cc1)=N/NC(=O)C1CC12CCC2 (centres undefined)	ADAM10 inh 20 | ADAM10 confirm inactive | ADAM17 ctr inactive
C[C@H]1CN(C)C(=O)c2cccc(N)c2O[C@@H]1CN(C)C(=O)OC(C)(C)C	none (no result: ADAM17 inh, KLK7 zymogen act, ADAM10 inh, FGF22 binding)
COc1ccc(-c2cn3ccccc3n2)cc1	none
COC(=O)[C@]12C[C@H](CC(=O)NCCC(C)C)C(=O)N(Cc3ccco3)C1=C[C@H](COCc1ccccc1)O[C@@H]2C	ADAM10 inh 52.9 (no result: Ecoli rRNA inh, FGF22 binding) | ADAM10 confirm inactive | ADAM17 ctr inactive
CC(=O)Oc1ccc2c(C)cc(=O)oc2c1C(=O)c1ccccc1	none
OC(COc1ccc2c(c1)CCC2)CN1CCN(c2ccccc2F)CC1 (centres undefined)	ADAM10 inh 20 (no result: Ecoli rRNA inh, FGF22 binding) | ADAM10 confirm inactive | ADAM17 ctr inactive
CCOc1ccccc1NC(=S)N1C2CCC1CC(NC(=O)NC13CC4CC(CC(C4)C1)C3)C2 (centres undefined)	ADAM10 inh 33 | ADAM10 confirm inactive | ADAM17 ctr inactive
N#Cc1cc2c(nc1SCC(=O)N1CCCCC1)CCCC2	none (no result: Ecoli rRNA inh, FGF22 binding)
CCc1ccc([C@H]2[C@@H]3C(=O)C[C@@H]4C(=O)N(Cc5ccccc5)C(=O)[C@@H]4[C@@H]3CN2S(=O)(=O)c2ccc(C)cc2)cc1	ADAM10 inh 23 | ADAM10 confirm inactive | ADAM17 ctr inactive
Cc1ccc(S(=O)(=O)N(CCC(=O)Nc2ccc(OC(F)(F)F)cc2)c2ccccc2)cc1	ADAM10 inh 20.5 (no result: Ecoli rRNA inh, FGF22 binding) | ADAM10 confirm inactive | ADAM17 ctr inactive
CN1C2CCC1/C(=C\c1ccc(F)cc1)C(=O)/C2=C/c1ccc(F)cc1	none (no result: Ecoli rRNA inh, FGF22 binding)
C[C@H](CO)N1C[C@H](C)[C@H](CN(C)S(=O)(=O)c2ccc(Cl)cc2)OCCCC[C@H](C)Oc2ccc(NS(=O)(=O)c3ccccc3)cc2C1=O	none (no result: ADAM17 inh, KLK7 zymogen act, ADAM10 inh)
CN1[C@@H]2c3ccc(-c4ccc(F)cc4)c(=O)n3C[C@@H]2[C@@H](CO)[C@@H]1C(=O)Nc1ccccc1	none (no result: ADAM17 inh, KLK7 zymogen act, ADAM10 inh)
O=S(=O)(c1ccc(F)cc1)N1CC[C@@H]2[C@H](CO)Nc3ccc(-c4ccc(F)cc4)cc3[C@@H]21	none (no result: ADAM17 inh, KLK7 zymogen act, ADAM10 inh)
Cc1cccc([C@@H]2[C@@H]3C(=O)N(Cc4ccccc4)C(=O)[C@@H]3[C@]3(Cc4ccccc4)C(=O)N(c4ccccc4)C(=O)N23)c1	ADAM10 inh 22.4 | ADAM10 confirm inactive | ADAM17 ctr inactive
CC(Oc1ccccc1Cl)C(=O)Nc1ccc(S(=O)(=O)Nc2nccs2)cc1 (centres undefined)	ADAM10 inh 51.1 | ADAM10 confirm inactive | ADAM17 ctr inactive
O=C(NC1CCCCC1)[C@H](CSCc1ccccc1)N1Cc2ccccc2C1=O	ADAM10 inh 22 | ADAM10 confirm inactive | ADAM17 ctr inactive
Cc1csc2ncc(C(=O)Nc3ccc(C(F)(F)F)cc3)c(=O)n12	none
